Source: PubChem
BoNT A protease – inhibitors of Botulinum neurotoxin A light chain protease; multiplex microsphere protease substrate cleavage, flow cytometry; inhibition, % at 10 µM; 360,000 tested, 0.17% active; further: plate controls were buffer without enzyme for full effect and enzyme alone for no effect
Anthrax LF prot – inhibitors of Bacillus anthracis lethal factor protease; 360,000 tested, 0.12% active; multiplex microsphere protease cleavage assay, LF; P15917; inhibition, % at 10 µM; further: plate controls were buffer without enzyme for full effect and enzyme alone for no effect
Target sequence (P15917 whole entry, looked up): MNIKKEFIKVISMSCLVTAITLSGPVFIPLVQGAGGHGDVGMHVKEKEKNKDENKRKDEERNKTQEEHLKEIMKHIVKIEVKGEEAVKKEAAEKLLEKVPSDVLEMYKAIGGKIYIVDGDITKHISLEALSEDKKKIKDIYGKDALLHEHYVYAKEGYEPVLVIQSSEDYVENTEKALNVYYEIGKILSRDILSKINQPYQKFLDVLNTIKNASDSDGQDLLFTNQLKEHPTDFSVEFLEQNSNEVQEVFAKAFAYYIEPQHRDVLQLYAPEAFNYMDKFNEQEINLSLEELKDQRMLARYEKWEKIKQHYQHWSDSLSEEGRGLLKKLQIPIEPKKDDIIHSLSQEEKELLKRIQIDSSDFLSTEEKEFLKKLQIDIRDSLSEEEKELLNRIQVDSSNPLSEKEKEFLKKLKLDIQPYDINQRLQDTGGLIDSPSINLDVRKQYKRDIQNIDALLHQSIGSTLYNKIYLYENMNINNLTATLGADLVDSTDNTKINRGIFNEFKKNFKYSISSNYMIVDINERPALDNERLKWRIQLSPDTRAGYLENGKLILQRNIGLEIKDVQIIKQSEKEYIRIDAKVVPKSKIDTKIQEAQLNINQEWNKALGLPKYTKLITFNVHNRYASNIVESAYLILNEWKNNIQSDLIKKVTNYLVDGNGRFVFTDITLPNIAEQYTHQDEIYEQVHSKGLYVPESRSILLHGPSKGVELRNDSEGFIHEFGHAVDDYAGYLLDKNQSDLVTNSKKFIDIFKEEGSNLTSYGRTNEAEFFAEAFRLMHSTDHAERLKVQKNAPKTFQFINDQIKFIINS
Autofluor counter – compound fluorescence in toxin protease inhibitor counterscreen. AID 624483. 360,000 tested, 3.1% active. compound autofluorescence counterscreen, microsphere flow cytometry; hits give high values. fluorescence intensity (test concentration not listed); in the data active means fluorescence intensity above about 16000; inconclusive means no clear call, values can overlap the other calls
BoNT F protease – BoNT F light chain protease inhibition | 360,000 tested, 0.22% active | inhibition, % at 10 µM | AID 588497 | Multiplex microsphere protease cleavage assay, flow cytometry; in the data active means inhibition above about 35%, passing the limit was not always enough; inconclusive means no clear call, values can overlap the other calls; further: plate controls were buffer without enzyme for full effect and enzyme alone for no effect
* marks the source's active call; other numbers are inactive results; ? = inconclusive. Most compounds without a hit are left out; they make up all but 3.5% or so of the library. Unless noted, no stated cut-off is given here; in the data, active means inhibition above about 30%; inconclusive means no clear call, values can overlap the other calls; inactive means below that.

SMILES	BoNT A protease	Anthrax LF prot	Autofluor counter	BoNT F protease
COc1ccccc1NC(=O)Nc1ncccc1C	2	0	22096*	1
COc1cc2cc(C(c3nnnn3C(C)(C)C)N3CCc4ccccc4C3)c(=O)[nH]c2cc1OC (stereo not drawn)	2	-1	6554	-1
CNc1sc(C(=O)c2ccc(F)cc2)c(N)c1-c1nc2ccccc2s1	19	21	18218*	8
Cc1ccc(S(=O)(=O)N2CCOCC2)cc1C(=O)Nc1c(C)n(C)n(-c2ccccc2)c1=O	?	-4	22630*	-3
Cc1ccc(S(=O)(=O)NC2(C(=O)O)CCCC2)cc1	0	2	3815	-1
C[C@H](NC(=O)Cn1cncn1)c1ccccc1	-1	1	17083*	0
COc1ccccc1N(CC(=O)NC(C)(C)C)C(=O)Cn1nnc(-c2ccc(C)o2)n1	0	-7	9620	8
CCCCCC(=O)Nc1cc(N(C)C)nc2ccccc12	6	-14	17328*	9
N#Cc1nc(Cc2ccccc2)oc1N1CCN(c2ccccc2)CC1	0	-4	10460	-7
CCn1c(SCC(=O)Nc2nc(C)c(C)s2)nnc1-c1cccnc1	-5	-1	17323*	-6
O=C(CSc1nc(C2CC2)nc2ccccc12)N1c2ccccc2Sc2ccc(C(F)(F)F)cc21	-1	-2	21370*	-3
O=S(=O)(c1ccccc1)c1nc(-c2ccco2)oc1NCCN1CCOCC1	-2	-2	23098*	-2
O=C(CCC1CC(=O)Nc2ccccc21)NCc1ccc(F)cc1 (stereo not drawn)	2	1	18975*	3
CC(=O)Nc1ccc(S(=O)(=O)N2CCN(CC(O)COc3ccc4ccccc4c3)CC2)cc1 (stereo not drawn)	?	-1	23688*	2
O=C(N[C@@H](Cc1ccccc1)C(=O)OCc1ccccc1)c1ccco1	1	-1	5182	-6
CC(C)NC(=O)COc1coc(CN2CCN(c3ccccc3F)CC2)cc1=O	7	4	3824	16
COc1ccc(OCCCC(=O)Nc2ccc3c(c2)OCO3)cc1	0	0	16175*	-2
CC(C)(C)NC(=O)CSc1nnc(-c2ccco2)n1Cc1ccco1	-1	-4	16522*	-1
CCOc1cc([C@H]2[C@@H]3CCCC[C@]3(O)CCN2CC(=O)NCc2ccco2)ccc1O	0	-7	22611*	-2
O=C(NCc1ccc(F)cc1)N1CCN(S(=O)(=O)c2ccccc2F)CC1	-1	6	3663	2
COc1ccc(CNC(C)(C)C)cc1Cl	0	-1	16540*	1
Cc1cc(C)c(NC(=O)CS(=O)CC(=O)N2CCN(c3ccccc3)CC2)c(C)c1 (stereo not drawn)	0	-2	16393*	-2
COc1cc(C2=NOC(C(=O)N3CCN(c4ccc(F)cc4)CC3)C2)cc(OC)c1OC (stereo not drawn)	-3	-3	17355*	-2
CS(=O)(=O)Nc1ccc(S(=O)(=O)NCCc2ccccc2)cc1	-2	-3	24049*	-3
COc1cc(-c2nc(CN3CCCCC3CCNC(C)=O)c(C)o2)ccc1F (stereo not drawn)	-1	-4	3805	2
SMILES	BoNT A protease	Anthrax LF prot	Autofluor counter	BoNT F protease
O=C(COC(=O)c1ccc2ccccc2c1)NCc1ccccc1	0	0	3849	-3
Cc1ccccc1-c1nc(CN2CCC(C(=O)NCc3cccs3)CC2)c(C)o1	4	1	4027	20
O=C(CCCn1c(SCC(=O)NCCc2ccccc2)nc2ccccc2c1=O)NCC1CCCO1 (stereo not drawn)	0	0	3293	-5
CCOCCCNC(=O)CS(=O)(=O)Cc1nc(-c2cccc(OC)c2)oc1C	?	-1	21852*	2
Cc1cc(C)c(OCC(=O)OCC(=O)NNC(=O)c2ccccc2F)c(C)c1	-1	0	5841	-8
CC(C)(C)n1nnnc1C(c1cc2cc3c(cc2[nH]c1=O)OCO3)N1CCN(c2ccccc2)CC1 (stereo not drawn)	2	-2	6098	-15
CCOC(=O)N1CCN(C(=O)C2CC(c3cc(OC)ccc3OC)=NO2)CC1 (stereo not drawn)	?	1	23965*	-1
Cc1ccccc1[C@@H](NC(=O)OC(C)(C)C)C(=O)OC(C)(C)C	0	-5	3065	-8
CN(CC(=O)Nc1nc2ccccc2s1)S(=O)(=O)c1ccc(Cl)cc1	-1	-1	6300	-8
CCOC(=O)c1[nH]c2ccc(C)cc2c1N	0	1	22785*	-3
CC(=Nc1ccc2c(c1)CCC2)c1c(O)n(C2CCCCC2)c(=O)[nH]c1=O	1	-4	15927	3
CC(C)(C)CC(C)(C)NCC(O)COc1c(F)cc(Br)cc1F (stereo not drawn)	1	0	2074	0
Cc1cc(C)c2c(CN3CCN(c4ccccc4F)CC3)cc(=O)oc2c1	-1	-8	4197	9
Cc1ccc(N(C(=O)c2csnn2)C(C(=O)NC2CCCCC2)c2ccncc2)c(C)c1 (stereo not drawn)	-2	-9	3547	24
Cc1nc2ncnn2c(C)c1CCC(=O)Nc1csc(N)n1	?	-15	18816*	3
C#CCNc1c(C)c(C)nc2ncnn12	-4	-1	24659*	-6
CC(=O)Nc1ccc(NC(=O)C(C)OC(=O)c2cccs2)cc1 (stereo not drawn)	-1	0	3817	-4
C=CCn1c(C)nnc1SCC(=O)N1CCN(S(=O)(=O)c2ccccc2)CC1	-1	-8	4490	0
COc1ccc(NC(=O)CN2CCN(CC(=O)Nc3ccccc3Cl)CC2)c(OC)c1	4	-1	22552*	1
CSc1nsc(SC)c1NC(=O)OCC1CCCO1 (stereo not drawn)	4	-2	21471*	6
CC(C)(C)NC(=O)C(c1ccco1)N(C(=O)Cn1nnc(-c2ccc(F)cc2)n1)c1cccc(F)c1 (stereo not drawn)	0	-1	22593*	1
CCN1CNC(=S)N(c2cc(C)ccc2C)C1	?	-6	21089*	-4
O=C(O)c1cc(NC(=O)c2ccco2)cc(NC(=O)c2ccco2)c1	-3	7	3569	-1
Cc1c(/C=N/n2cnnc2)c2ccccc2n1CCOc1ccc(Cl)cc1	0	-5	16355*	-2
Cc1cc(C)n(CC(=O)N2CCc3ccccc32)c(=O)c1C#N	-2	0	3681	-5
SMILES	BoNT A protease	Anthrax LF prot	Autofluor counter	BoNT F protease
O=C(CCCCCn1c(=S)[nH]c2cc3c(cc2c1=O)OCO3)N1CCN(Cc2ccccc2)CC1	-1	-3	4278	-8
CCN1CCN(c2nc3c(C)cccn3c(=O)c2/C=C(\C#N)S(=O)(=O)c2ccccc2)CC1	2	3	3217	16
Cc1ccc(NC(=O)COC(=O)CCc2ccc(S(=O)(=O)N3CCOCC3)cc2)cc1F	-1	2	5334	2
O=C(c1ccccc1Br)N1CCN(c2ncccn2)CC1	-2	-6	3583	-8
CC1(C)NC(=O)N(CC(O)CN2CCCCC2)C1=O (stereo not drawn)	?	1	19639*	1
Cc1onc(-c2ccccc2)c1C(=O)Nc1nc2c(s1)CCCC2	1	9	8517	-3
COC(=O)CCC(=O)c1oc2ccc(Br)cc2c1N	0	-3	16549*	1
O=C1C2CC=CCC2C(=O)N1c1n[nH]c(CCc2ccccc2)n1 (stereo not drawn)	?	-5	18666*	7
CCC(CC)COC(=O)C(C#N)c1nc2ccccc2nc1N1CCN(CC)CC1 (stereo not drawn)	7	10	21646*	3
O=C(C[n+]1ccccc1)NNc1ccccc1	0	-5	4076	-9
